Screening results as filed in PubChem BioAssay.
This is a sample that favours compounds with a hit; in the whole collection about 4.8% have one here.
HEK293 cAMP cs: parental HEK293 cAMP activation (counter-screen). parental HEK293 CNG cAMP sensor, membrane potential fluorescence. Potency, µM (doses to about 57.1 µM), for the others: at the top dose activation, actives largely listed as activators. 73,000 tested, 2.5% active. AID 938; note: % of control where 0% means no effect; nearly all actives have a fitted effect of over 55% in size
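Parental HEK 293 cells stably expressing a modified CNG channel (no TSHR) report cAMP rise as membrane depolarization. Membrane potential dye with 100 uM RO 20-1724 was loaded for 60 min at room temperature, then compound added for 30 min; fluorescence read at 590 nm.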
Casp1 inh: allosteric or competitive inhibitors of human caspase-1; P29466; Caspase-1 enzyme, Ac-WEHD-AFC fluorogenic rate; Potency, µM (doses to about 57.5 µM), inactives show at the top dose activity change, negative = inhibition, usual class: inhibitors; 75,000 tested, 0.03% active; AID 900;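 note: plate controls were vehicle for no effect and no substrate for full effect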
TSHR agonist: activates the human thyroid stimulating hormone receptor | P16473 | HEK293-CNG-TSHR cells (CNG channel as cAMP sensor), membrane potential dye, cAMP | Potency, µM (titrated, usually from 57.1 µM), for inactives: top-dose activation, hits mostly activators | 73,000 tested, 0.48% active; active = well fitted activation curve with a large enough effect in the main read-out, with a control signal flat, not every such curve was filed as active; inconclusive = small, poorly fitted or top-dose-only effect, or a change in a side signal; inactive = no such curve, though single readings can be large or run the other way; % of control where 0% means no effect;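 note: the control signal comes from parental cells without the receptor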
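HEK 293 cells stably expressing TSHR and a cAMP-gated CNG channel; parental CNG-only cells as counterscreen. Cells preloaded 60 min with membrane potential dye plus 100 uM RO 20-1724, then compound 30 min; fluorescence read at 590 nm.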
Casp7 inh: allosteric or competitive inhibitors of human caspase-7 | recombinant caspase-7, Ac-DEVD-AFC fluorescence rate | Potency, µM (doses to about 57.5 µM), without a hit: at the highest dose activity change, negative = inhibition, usual class: inhibitors | 75,000 tested, 0.02% active; active = well fitted inhibition curve with a large enough effect in the main read-out, with a control signal flat, not every such curve was filed as active; inconclusive = small, poorly fitted or top-dose-only effect, or a change in a side signal; note: % of control where 0% means no effect
ERK AVP block: blocks ERK signaling stimulated by vasopressin | Potency, µM (doses to about 57.5 µM), for the others: at the highest dose activity, negative = inhibition, usual class: inhibitors | 72,000 tested, 0.99% active | HEK293-V1b, vasopressin-stimulated pERK AlphaScreen | AID 995; note: % is set by controls: 0 for no effect and ±100 for the full control effect; nearly all actives have a fitted effect of over 55% in size
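Phosphorylated ERK1/2 detected via AlphaScreen bead proximity in lysates of V1b-expressing HEK293 cells given 25 nM vasopressin for 5 min after 30 min compound exposure (37 °C). AC50 from Hill equation; basal DMSO 0%, vasopressin 100%.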
ALOX15 inhib: inhibitors of human 15-lipoxygenase (ALOX15). 74,000 tested, 1.4% active. Potency, µM (doses to about 57.1 µM), inactives show at the highest dose activity change, negative = inhibition, hits mostly inhibitors. purified 15hLO-1, xylenol orange hydroperoxide absorbance. P16050; note: % is set by controls: 0 for no effect and ±100 for the full control effect; nearly all actives have a fitted effect of over 55% in size
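Quantitative HTS in 25 mM Hepes pH 7.5 containing 0.01% Triton X-100: human 15hLO-1 at 40 nM, arachidonic acid at 50 uM, 6 min turnover. Product quantified via ferrous oxidation/xylenol orange, 573:405 nm absorbance ratio.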
Active calls of the source: *; ? = inconclusive; . = not tested or not shown; ! = not active in a repeat; [ ] = remark or other dose. Unless noted, calls come from the whole dose curve; as a rule, active = well fitted curve in the direction sought with a large enough effect; inconclusive = small, poorly fitted or top-dose-only effect, or another doubt; inactive = no such curve, though single readings can be large; an effect the other way counts as inactive or inconclusive. Potency is the fitted concentration of half-maximal effect.

SMILES	HEK293 cAMP cs	Casp1 inh	TSHR agonist	Casp7 inh	ERK AVP block	ALOX15 inhib
Cc1cc2oc3c(c(=O)c2cc1C)C(c1ccc(C(C)C)cc1)N(CCCN1CCOCC1)C3=O (stereo not given)	14%	0%	16%	1%	.	?
CC(C)c1cc(Nc2cccc(O)c2)cc(C(C)C)c1O	-5%	-6%	11%	-6%	32µM*	10µM*
O=C(Nc1cnccn1)c1cccc(C(F)(F)F)c1	20µM*	?	?	-29%	-14%	?
CSc1nc(-c2ccco2)nn1S(=O)(=O)c1ccc(C)cc1	19%	-2%	-2%	-3%	-13%	25µM*
CCOC(=O)c1c(C2CCN(C(=O)OCC)CC2)nc2ccccn12	0.32µM*	0%	?	-2%	.	-20%
N=c1ccn2c(n1)O[C@@H]1[C@H](O)[C@H](CO)O[C@@H]12	.	0%	.	-1%	12%	15%[25.6 µM]
NC(=O)C1(N2CCCCC2)CCN(c2nc(-c3ccccc3)cs2)CC1	3%	-1%	5%	-2%	13%	-7%
COc1cc(NC(=O)c2cc3sccc3n2C)cc(OC)c1	?	-17%	?	-16%	-11%	-17%
COc1ccc(-c2csc(N(CC3CCCO3)C(=O)c3ccco3)n2)cc1 (stereo not given)	20µM*	-3%	?	-2%	24%	-7%
O=C(O)CCc1ccc(-c2ccccc2)n1-c1cccc(O)c1	14%	?	5%	0%	?	10µM*
O=C(c1ccco1)N1CCN(S(=O)(=O)c2ccc(S(=O)(=O)NC3CCCC3)cc2)CC1	?	-2%	?	0%	4%	-16%
Cc1nonc1NC(=O)CSc1nc(C2CCCCC2)nc2ccccc12	25µM*	-6%	?	-2%	8%	-26%
COc1ccccc1S(=O)(=O)Cc1ccc(C(=O)N2CCN(c3cccc(Cl)c3)CC2)o1	5µM*	-3%	?	-3%	?	-13%
COc1ccccc1NCCC(=O)OCC(=O)NCc1ccco1	?	-2%	?	-10%	16%	?
COc1ccc(OC)c(C(c2nnnn2C2CCCC2)N2CCN(c3ccc(F)cc3)CC2)c1 (stereo not given)	?	-2%	?	-2%	-11%	-1%
COc1ccc2[nH]c(=O)c(CN(Cc3cccs3)Cc3nnnn3C(C)(C)C)cc2c1	?	-4%	?	-3%	-16%	-24%
CC(Cc1ccccc1)C(=O)NCCc1c[nH]c2ccccc12 (stereo not given)	13µM*	-3%	?	-4%	?	?
CCC1Oc2ccc(C)cc2N(CC(=O)N(Cc2ccc3c(c2)OCO3)CC2CCCO2)C1=O (stereo not given)	5µM*	-1%	?	-3%	-12%	-9%
COc1ccc(NC(=O)N2CCCC3(CCN(C(=O)c4ccc(OC)cc4)CC3)C2)cc1	18%	-1%	17%	-2%	-10%	4%
CC(C)Oc1ccc(C(=O)NCc2ccco2)cc1	3%	0%	0%	-1%	-8%	-3%
CN1CCN(c2ncc3ncc(=O)n(-c4ccccc4)c3n2)CC1	?	.	?	?	-16%	19%
COC1=CC(C)C2CC3OC(=O)CC4C(C)=C(OC)C(=O)C([C@]2(C)C1=O)[C@]34C (stereo not given in full)	.	2%	.	0%	7%	-2%
CC1CCN(CC(=O)Nc2sc3c(c2C#N)CCC3)CC1	7.9µM*	1%	?	-1%	1%	25µM*
COC(=O)c1ccc(Oc2nc(C)cc(Oc3ccccc3)n2)cc1	17%	-3%	11%	0%	29%	-3%
N#CCCn1c(=O)c(-c2cccs2)nc2cnc(Nc3ccccc3)nc21	-8%	.	-5%	?	0%	-16%
SMILES	HEK293 cAMP cs	Casp1 inh	TSHR agonist	Casp7 inh	ERK AVP block	ALOX15 inhib
O=C(CC1NC(=O)NC1=O)Nc1cccc2ccccc12 (stereo not given)	1%	?	12%	-28%	-14%	-4%
CC1CCCCN1C(=O)Cn1c(=O)n(C2CCCCC2)c(=O)c2ccccc21 (stereo not given)	26%	0%	16µM*	-1%	-10%	-6%
OC1(c2cccc(C(F)(F)F)c2)CCN(c2ncnc3c2[nH]c2ccc(F)cc23)CC1	-3%	-4%	-5%	-6%	25µM*	-21%
COC(=O)[C@@H]1C[C@@]2(O)[C@H](O)[C@H](O)[C@H](O)C[C@H]2N1Cc1ccc(N2CCN(C)CC2)cc1	.	-1%	.	-2%	-4%	.
CCc1ccccc1NC(=O)c1cc2sccc2n1C	32µM*	-3%	?	-4%	?	?
CCC(CC)C(=O)NCc1ccc2c(c1)cc(C)n2C	6.3µM*	-2%	?	-3%	12%	-9%
Cc1nc(NCc2ccco2)c2c3c(sc2n1)CCC3	16µM*	0%	?	-5%	?	-13%
CN(C)c1ncc2nc(-c3ccc(F)cc3)c(=O)n(CCc3ccccc3)c2n1	?	.	?	?	5%	5%
CCN(CC)c1ccc(NC(=O)c2ccc(Br)o2)c(C)c1	17%	-1%	13%	-2%	25µM*	?
COc1ccc(C2CC(=O)c3cnc(NC(=O)c4ccccc4)nc3C2)c(OC)c1 (stereo not given)	20%	-2%	.	0%	-10%	-1%
O=C(O)CCC/C=C\C[C@H]1[C@@H](/C=C\[C@@H](O)C2Cc3ccccc3C2)[C@H](F)C[C@H]1O	-6%	.	7%	.	.	.
COC(=O)N1CCC2(CC1)CN(c1ccccn1)C2	-3%	-3%	-1%	-2%	-11%	12%
CCc1ccc(C2CC(c3ccccc3)Nc3nc(N)nn32)cc1 (stereo not given)	0%	?	-4%	?	2%	10%
C[C@@H]1C=C[C@](Cc2ccccc2)(C(=O)NCC2CC2)N1C(=O)c1ccccc1	16µM*	1%	?	-2%	20%	-10%
COc1ccc(-c2nnc3sc(COc4ccc(C)cc4)nn23)cc1	20µM*	-1%	?	1%	9%	-11%
O=C(CSCc1cnn(-c2ccccc2)c1-n1cccc1)NCc1ccc2c(c1)OCO2	32µM*	-2%	?	-3%	22%	-23%
O=C(CSc1nnnn1Cc1ccccc1)Nc1ccc2c(c1)OCCO2	4%	0%	3.2µM*	0%	-20%	-1%
O=C(Nc1ccc(F)cc1)c1ccc(S(=O)(=O)NCC2CCCO2)cc1 (stereo not given)	3.2µM*	2%	?	-1%	-9%	0%
COC(=O)CCC(=O)Nc1sc2c(c1C#N)CCCC2	21%	-1%	-1%	1%	?	-12%
COc1ccc(C2C3=C(CC(c4ccco4)CC3=O)Nc3ccccc3N2C(C)=O)cc1 (stereo not given)	7%	0%	4%	0%	-16%	-1%
